The AC50 is the concentration at which the activity in the assay is half-maximal.

Experiment [1] addresses Glucocorticoid receptor (Homo sapiens) (UniProt P04150). In words: ATG_GR_TRANS: Attagene TRANS-FACTORIAL HepG2 Assay for human Glucocorticoid Receptor (GR) (AID 2282978; active = hit-call score of the fitted dose curve at least 0.9, where 1 is the maximum;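 note: activators score as hits since higher reporter transcript over DMSO is fitted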). The conditions noted are these: HepG2 Attagene TRANS GR reporter, mRNA transcription. The gist of the method:
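Readout is reporter transcript from a chimeric GR-Gal4 acting on GAL4-UAS in transfected human HepG2 liver cells after 24 h exposure, quantified by RT-PCR and capillary electrophoresis. Activation fitted upward against DMSO.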

Experiment [2] concerns the target Bile acid receptor (Homo sapiens) (UniProt Q96RI1). In words: ATG_FXR_TRANS: Attagene TRANS-FACTORIAL HepG2 Assay for Farnesoid X Receptor (FXR) (AID 2282979; active = hit-call score of the fitted dose curve at least 0.9, where 1 is the maximum;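 note: hits raise reporter mRNA above DMSO so AC50 marks FXR activation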). As to conditions: HepG2 Attagene TRANS FXR-GAL4 reporter transcription. In outline:
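HepG2 cells transiently transfected with reporter constructs in which a chimeric FXR-GAL4 protein drives a GAL4-UAS reporter; 24 h compound exposure. Reporter mRNA measured by RT-PCR, FAM labelling, HpaI digestion and capillary electrophoresis; gain-of-signal versus DMSO.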

Experiment [3] is described as follows: ATG_M_06_TRANS: Attagene TRANS-FACTORIAL HepG2 Assay for M06 Transcription Factor (Internal Marker) (AID 2282983; active = hit-call score of the fitted dose curve at least 0.9, where 1 is the maximum). As to conditions: HepG2 Attagene TRANS M06 internal marker reporter. In outline:
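In this multiplexed HepG2 system, compounds are incubated 24 h with cells carrying GAL4-UAS reporter units. Reporter RNA is amplified and resolved by capillary electrophoresis, and induction is scored against DMSO.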

For experiment [4], the target named is Nuclear receptor subfamily 4 group A member 2 (Homo sapiens) (UniProt P43354). In words: ATG_NURR1_TRANS: Attagene TRANS-FACTORIAL HepG2 Assay for human Nuclear Receptor Related Protein 1 (NURR1) (AID 2282985; active = hit-call score of the fitted dose curve at least 0.9, where 1 is the maximum). The conditions noted are these: HepG2 Attagene TRANS reporter, mRNA readout. The gist of the method:
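Reporter transcript induction, measured by RT-PCR with fluorescent labelling, HpaI digestion and capillary electrophoresis, after 24 hr dosing of human HepG2 cells transiently expressing an exogenous NR-Gal4 fusion with GAL4-UAS-driven reporters; DMSO as baseline.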

In experiment [5] the target is Transcriptional activator Myb (Homo sapiens) (UniProt P10242). Kind of experiment: ATG_Myb_CIS: Attagene CIS-FACTORIAL HepG2 Assay for human Myeloblastosis (Myb) Proto-Oncogene Transcription Factor (AID 2282986). The conditions noted are these: HepG2 Attagene CIS-FACTORIAL Myb reporter transcription; actives raise or lower the signal. The gist of the method: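 Reporter mRNA is quantified by RT-PCR and capillary electrophoresis 24 h after dosing HepG2 cells transfected with cis-regulated reporter units, which track endogenous transcription factor activity. Gain and loss of signal are fitted versus DMSO baseline.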
Transcriptional activator Myb (Homo sapiens), sequence (P10242 whole entry, looked up): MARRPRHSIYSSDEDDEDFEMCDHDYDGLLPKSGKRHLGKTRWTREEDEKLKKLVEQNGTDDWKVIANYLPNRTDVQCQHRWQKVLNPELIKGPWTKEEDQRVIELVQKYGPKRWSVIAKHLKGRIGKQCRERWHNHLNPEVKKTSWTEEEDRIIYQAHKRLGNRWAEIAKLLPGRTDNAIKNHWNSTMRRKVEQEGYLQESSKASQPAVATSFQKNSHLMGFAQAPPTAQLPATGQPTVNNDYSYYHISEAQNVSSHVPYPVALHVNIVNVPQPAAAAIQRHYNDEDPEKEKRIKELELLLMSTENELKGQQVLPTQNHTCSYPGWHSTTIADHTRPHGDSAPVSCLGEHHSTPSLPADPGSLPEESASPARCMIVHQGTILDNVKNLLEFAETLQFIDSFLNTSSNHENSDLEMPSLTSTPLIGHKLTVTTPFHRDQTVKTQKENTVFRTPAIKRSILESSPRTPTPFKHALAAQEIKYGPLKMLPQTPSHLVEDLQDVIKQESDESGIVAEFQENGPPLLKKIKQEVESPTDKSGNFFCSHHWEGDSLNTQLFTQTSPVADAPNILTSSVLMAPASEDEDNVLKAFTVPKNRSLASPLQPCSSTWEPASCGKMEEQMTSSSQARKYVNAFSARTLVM

The target of experiment [6] is Nuclear respiratory factor 1 (Homo sapiens) (UniProt Q16656). In words: ATG_NRF1_CIS: Attagene CIS-FACTORIAL HepG2 Assay for human Nuclear Respiratory Factor 1 (NRF1) Orphan Gene (AID 2282987). As to conditions: HepG2 NRF1 cis-element reporter, Attagene multiplex; actives raise or lower the signal. The gist of the method: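 Endogenous NRF1-driven reporter transcription in transfected HepG2 cells after 24 h treatment. Readout: RT-PCR products, 6-FAM labelled and resolved by capillary electrophoresis; changes fitted both directions relative to DMSO.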
Nuclear respiratory factor 1 (Homo sapiens), sequence (Q16656 whole entry, looked up): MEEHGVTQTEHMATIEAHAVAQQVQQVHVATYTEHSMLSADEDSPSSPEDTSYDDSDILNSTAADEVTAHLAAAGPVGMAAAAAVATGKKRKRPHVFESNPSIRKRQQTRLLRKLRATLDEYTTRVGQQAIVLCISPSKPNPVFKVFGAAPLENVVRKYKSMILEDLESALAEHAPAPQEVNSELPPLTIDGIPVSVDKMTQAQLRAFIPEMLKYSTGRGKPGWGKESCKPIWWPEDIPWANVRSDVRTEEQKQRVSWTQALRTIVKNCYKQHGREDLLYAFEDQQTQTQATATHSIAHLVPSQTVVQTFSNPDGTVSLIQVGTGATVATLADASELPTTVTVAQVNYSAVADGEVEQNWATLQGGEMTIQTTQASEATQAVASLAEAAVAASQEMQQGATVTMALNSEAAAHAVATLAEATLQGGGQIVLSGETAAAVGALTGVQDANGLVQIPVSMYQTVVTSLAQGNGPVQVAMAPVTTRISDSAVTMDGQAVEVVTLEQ

A short description of experiment [7]: ATG_NFI_CIS: Attagene CIS-FACTORIAL HepG2 Assay for human Nuclear Factor I (NFI) (AID 2282989). The conditions noted are these: HepG2 cis-regulatory reporter, NFI response element transcription; actives raise or lower the signal. In outline: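 After transient transfection of HepG2 with cis-promoter reporter constructs and 24 h dosing, RNA is reverse-transcribed, amplified, 6-FAM end-labelled and HpaI-digested before capillary analysis. Bidirectional curve fitting against DMSO.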

Experiment [8] deals with Myc proto-oncogene protein (Homo sapiens) (UniProt P01106). Kind of experiment: ATG_Myc_CIS: Attagene CIS-FACTORIAL HepG2 Assay for human Myelocytomatosis (Myc) Proto-Oncogene Transcription Factor (AID 2282990). The conditions noted are these: HepG2, Attagene cis-reporter transcription factor activity; actives raise or lower the signal. In outline: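 HepG2, transient MRTU transfection (cis promoters, endogenous TFs); 24 h dosing; TriZol RNA → oligo(dT) RT → PCR → 6-FAM primer extension → HpaI cut → CE. Bidirectional fit vs DMSO.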
Myc proto-oncogene protein (Homo sapiens), sequence (P01106 whole entry, looked up): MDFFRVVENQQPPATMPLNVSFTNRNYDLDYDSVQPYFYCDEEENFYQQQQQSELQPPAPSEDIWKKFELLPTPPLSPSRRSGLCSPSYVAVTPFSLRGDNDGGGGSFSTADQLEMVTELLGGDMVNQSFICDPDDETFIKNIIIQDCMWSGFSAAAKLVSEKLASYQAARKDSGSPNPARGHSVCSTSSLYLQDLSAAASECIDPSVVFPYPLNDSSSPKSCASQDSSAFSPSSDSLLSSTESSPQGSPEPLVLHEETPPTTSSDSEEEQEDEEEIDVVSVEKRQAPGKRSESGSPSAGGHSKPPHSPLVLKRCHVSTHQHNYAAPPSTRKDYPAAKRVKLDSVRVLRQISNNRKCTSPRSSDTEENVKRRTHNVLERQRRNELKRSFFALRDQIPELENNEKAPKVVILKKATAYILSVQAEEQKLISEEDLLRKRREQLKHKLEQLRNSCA

Experiment [9] in a line: ATG_NF_kB_CIS: Attagene CIS-FACTORIAL HepG2 Assay for human Nuclear Factor Kappa B (NF-kB) (AID 2282991). As to conditions: HepG2 Attagene cis-factorial NF-kB reporter mRNA; actives raise or lower the signal. The gist of the method: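 Readout is reporter transcript level, gain or loss versus DMSO, measured 24 h post-dose via RT-PCR, fluorescent labelling and capillary electrophoresis. Human HepG2 liver cells carried transiently transfected CIS reporter constructs reflecting endogenous factors.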

Experiment [10] can be described thus: ATG_NRF2_ARE_CIS: Attagene CIS-FACTORIAL HepG2 Assay for human Nuclear Factor Erythroid 2 Related Factor 2 (NFR2) response to Antioxidant Response Elements (ARE) (AID 2282992). The conditions noted are these: HepG2 Attagene ARE/NRF2 reporter, transcription factor activity; actives raise or lower the signal. The gist of the method: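 Using transiently transfected HepG2 cells exposed for 24 h, reporter mRNA levels were determined by RT-PCR with fluorescent primer extension and capillary electrophoresis, analysed for gain or loss of signal against DMSO.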

Experiment [11] in a line: ATG_Oct_MLP_CIS: Attagene CIS-FACTORIAL HepG2 Assay for human Octamer-Binding Transcription Factor (Oct) (AID 2282993). As to conditions: HepG2 Attagene cis-factorial Oct reporter, mRNA; actives raise or lower the signal. The gist of the method: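 Cells of the HepG2 line express promoter-controlled reporter sequences whose mRNA levels, after 24 h treatment, are measured by RT-PCR and capillary electrophoresis. Increases and decreases are scored relative to DMSO.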

A short description of experiment [12]: BSK_3C_TissueFactor: BioMAP Diversity Plus: 3C Assay for Tissue Factor Biomarker Activity (AID 2282997). As to conditions: BioMAP 3C HUVEC, tissue factor biomarker readout; actives raise or lower the signal. The gist of the method:
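Readout: Tissue Factor ELISA. Cells: human primary umbilical vein endothelium. Time: 24 h after dosing. Analysis: bidirectional fit, DMSO baseline.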

Experiment [13] in a line: BSK_3C_uPAR: BioMAP Diversity Plus: 3C Assay for Urokinase-type plasminogen activator receptor (uPAR) Biomarker Activity (AID 2282998). As to conditions: BioMAP 3C HUVEC, uPAR biomarker ELISA; actives raise or lower the signal. In outline: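 Endothelial primary cells of human umbilical vein origin received test chemical; 24 h later uPAR was assayed by ELISA. Fitting was bidirectional, DMSO as negative control.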
A general note: ELISA stands for enzyme-linked immunosorbent assay.

Experiment [14] in a line: BSK_3C_VCAM1: BioMAP Diversity Plus: 3C Assay for Vascular cell adhesion molecule 1 (VCAM1) Biomarker Activity (AID 2282999). As to conditions: BioMAP 3C HUVEC, VCAM1 ELISA, cytokine-stimulated; actives raise or lower the signal. In outline: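 Activity fitted in both directions relative to DMSO, with ELISA measurement of the surface marker on primary HUVEC (3C) at 24 h post-treatment; parallel SRB staining (0.1% SRB, TCA-fixed, 560 nm) flagged overt cytotoxicity.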

For experiment [15], the target named is Cellular tumor antigen p53 (Homo sapiens) (UniProt P04637). Kind of experiment: ATG_p53_CIS: Attagene CIS-FACTORIAL HepG2 Assay for human p53 Transcription Factor (AID 2282994). The conditions noted are these: HepG2 p53 cis-element reporter, Attagene mRNA; actives raise or lower the signal. In outline:
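In HepG2 cells, reporter transcription units under cis-regulatory promoters were transiently introduced. Following 24 h treatment, RNA was processed to labelled, digested cDNA fragments read by capillary electrophoresis; fitting was bidirectional versus DMSO.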

The nature of experiment [16]: ATG_M_32_TRANS: Attagene TRANS-FACTORIAL HepG2 Assay for M32 Transcription Factor (Internal Marker) (AID 2282984; active = hit-call score of the fitted dose curve at least 0.9, where 1 is the maximum;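 note: transcript level of a background control reporter unit measured by RT-PCR and capillary electrophoresis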). As to conditions: HepG2 Attagene TRANS M32 internal marker reporter. The gist of the method:
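Internal background reporter in transfected HepG2: after 24 h chemical exposure, RNA reverse-transcribed, reporter cDNA amplified, fluorescently labelled and HpaI-cut, then sized by capillary electrophoresis. Gain of signal fitted against DMSO control.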

For experiment [17], the target named is Hepatocyte nuclear factor 4-alpha (Homo sapiens) (UniProt P41235). In words: ATG_HNF4a_TRANS: Attagene TRANS-FACTORIAL HepG2 Assay for human Hepatocyte Nuclear Factor 4 alpha (HNF4a) (AID 2282982; active = hit-call score of the fitted dose curve at least 0.9, where 1 is the maximum). As to conditions: HepG2 HNF4a transactivation reporter, mRNA readout. In outline:
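Activity of an exogenous HNF4a–Gal4 fusion scored as induced GAL4-UAS reporter transcripts after 24 h chemical exposure of transfected human HepG2 cells. Read-out via RT-PCR with 6-FAM labelling and capillary electrophoresis; rise over DMSO baseline.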

Experiment [18] is described as follows: BSK_4H_Eotaxin3: BioMAP Diversity Plus: 4H Assay for Eotaxin 3 Biomarker Activity (AID 2283000). The conditions noted are these: primary human endothelial cells (HUVEC); actives raise or lower the signal. In outline: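 HUVEC, 24 h post-dose, ELISA for Eotaxin-3/CCL26. Gain or loss of signal fitted bidirectionally vs DMSO baseline.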
Experiment [19] deals with Oxysterols receptor LXR-alpha (Homo sapiens) (UniProt Q13133). Kind of experiment: ATG_LXRa_TRANS: Attagene TRANS-FACTORIAL HepG2 Assay for human Liver X Receptor alpha (LXRa) (AID 2282980; active = hit-call score of the fitted dose curve at least 0.9, where 1 is the maximum). The conditions noted are these: HepG2 Attagene TRANS reporter, LXRa transactivation. In outline:
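HepG2 cells were transiently transfected with multiplexed reporter units driven by chimeric LXRa–GAL4 fusion proteins, then dosed for 24 h. Reporter mRNA was quantified by RT-PCR, fluorescent labelling and capillary electrophoresis; gain of signal fitted against DMSO baseline.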

The structures appear in SMILES notation. Results filed as inconclusive are left out. The source made the active and inactive calls. Rule for the calls, unless noted: active = hit-call score of the fitted dose curve at least 0.9, where 1 is the maximum; inactive = score below 0.9.

Glucocorticoid receptor (Homo sapiens), sequence (P04150 whole entry, looked up, the tested form may be a part): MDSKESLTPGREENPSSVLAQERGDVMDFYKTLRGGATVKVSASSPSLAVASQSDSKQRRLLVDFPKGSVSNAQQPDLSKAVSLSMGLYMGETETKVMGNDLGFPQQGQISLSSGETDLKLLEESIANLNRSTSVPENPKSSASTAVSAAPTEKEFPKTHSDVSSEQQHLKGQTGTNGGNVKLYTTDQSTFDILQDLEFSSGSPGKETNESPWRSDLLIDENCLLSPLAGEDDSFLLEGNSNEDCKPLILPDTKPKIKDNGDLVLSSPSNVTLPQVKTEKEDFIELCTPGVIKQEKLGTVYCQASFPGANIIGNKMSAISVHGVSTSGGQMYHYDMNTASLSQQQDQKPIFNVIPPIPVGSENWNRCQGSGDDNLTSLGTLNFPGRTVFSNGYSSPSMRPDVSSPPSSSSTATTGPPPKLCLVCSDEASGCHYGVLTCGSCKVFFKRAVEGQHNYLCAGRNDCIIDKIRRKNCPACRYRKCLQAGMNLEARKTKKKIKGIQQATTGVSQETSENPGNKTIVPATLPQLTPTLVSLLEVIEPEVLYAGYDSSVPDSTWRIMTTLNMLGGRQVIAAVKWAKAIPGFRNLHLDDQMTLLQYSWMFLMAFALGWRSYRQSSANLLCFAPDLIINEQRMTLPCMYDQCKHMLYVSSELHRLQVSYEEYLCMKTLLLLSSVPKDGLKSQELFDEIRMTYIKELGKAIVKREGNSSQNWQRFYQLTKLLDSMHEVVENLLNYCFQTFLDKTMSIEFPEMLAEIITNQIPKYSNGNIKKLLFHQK
Cellular tumor antigen p53 (Homo sapiens), sequence (P04637 whole entry, looked up, the tested form may be a part): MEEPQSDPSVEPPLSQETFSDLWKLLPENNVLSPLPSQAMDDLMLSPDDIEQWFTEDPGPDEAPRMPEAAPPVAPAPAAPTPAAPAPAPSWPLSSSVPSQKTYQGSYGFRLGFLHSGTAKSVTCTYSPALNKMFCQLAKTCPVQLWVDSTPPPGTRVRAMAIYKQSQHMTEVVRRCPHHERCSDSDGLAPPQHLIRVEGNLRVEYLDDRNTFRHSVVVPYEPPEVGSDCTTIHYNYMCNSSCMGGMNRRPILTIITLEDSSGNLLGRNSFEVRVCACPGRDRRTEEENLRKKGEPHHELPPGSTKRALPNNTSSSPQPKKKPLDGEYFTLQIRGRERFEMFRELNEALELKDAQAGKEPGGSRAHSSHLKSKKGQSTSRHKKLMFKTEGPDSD
Bile acid receptor (Homo sapiens), sequence (Q96RI1 whole entry, looked up, the tested form may be a part): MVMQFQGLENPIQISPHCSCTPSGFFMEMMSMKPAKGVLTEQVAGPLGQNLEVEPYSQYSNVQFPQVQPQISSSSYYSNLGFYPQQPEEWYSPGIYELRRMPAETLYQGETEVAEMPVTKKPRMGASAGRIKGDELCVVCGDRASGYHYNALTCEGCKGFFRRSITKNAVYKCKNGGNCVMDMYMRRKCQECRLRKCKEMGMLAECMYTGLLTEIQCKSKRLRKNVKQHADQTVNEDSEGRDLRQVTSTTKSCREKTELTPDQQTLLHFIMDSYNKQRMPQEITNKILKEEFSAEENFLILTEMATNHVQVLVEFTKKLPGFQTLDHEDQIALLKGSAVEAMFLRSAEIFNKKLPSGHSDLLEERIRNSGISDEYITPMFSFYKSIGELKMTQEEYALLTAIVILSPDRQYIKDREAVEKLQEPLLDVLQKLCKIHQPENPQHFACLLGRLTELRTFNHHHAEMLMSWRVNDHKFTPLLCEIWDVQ
Nuclear receptor subfamily 4 group A member 2 (Homo sapiens), sequence (P43354 whole entry, looked up, the tested form may be a part): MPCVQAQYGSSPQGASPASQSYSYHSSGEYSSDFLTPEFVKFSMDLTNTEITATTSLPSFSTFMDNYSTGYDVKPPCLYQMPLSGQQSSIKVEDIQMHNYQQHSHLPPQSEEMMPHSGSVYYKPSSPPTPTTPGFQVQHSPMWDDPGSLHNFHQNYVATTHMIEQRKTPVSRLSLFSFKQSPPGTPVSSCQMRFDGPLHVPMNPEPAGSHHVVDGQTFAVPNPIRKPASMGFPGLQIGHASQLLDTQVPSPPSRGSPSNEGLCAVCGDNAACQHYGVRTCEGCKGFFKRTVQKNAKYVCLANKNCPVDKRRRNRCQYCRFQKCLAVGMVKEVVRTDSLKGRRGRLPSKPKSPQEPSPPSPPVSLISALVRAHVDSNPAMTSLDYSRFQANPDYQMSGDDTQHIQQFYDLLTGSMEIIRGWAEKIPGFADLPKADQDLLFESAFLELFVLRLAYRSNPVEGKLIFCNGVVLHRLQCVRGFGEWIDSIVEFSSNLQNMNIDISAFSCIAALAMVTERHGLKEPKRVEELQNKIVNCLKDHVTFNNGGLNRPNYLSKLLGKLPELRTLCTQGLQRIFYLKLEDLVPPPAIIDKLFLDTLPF
Hepatocyte nuclear factor 4-alpha (Homo sapiens), sequence (P41235 whole entry, looked up, the tested form may be a part): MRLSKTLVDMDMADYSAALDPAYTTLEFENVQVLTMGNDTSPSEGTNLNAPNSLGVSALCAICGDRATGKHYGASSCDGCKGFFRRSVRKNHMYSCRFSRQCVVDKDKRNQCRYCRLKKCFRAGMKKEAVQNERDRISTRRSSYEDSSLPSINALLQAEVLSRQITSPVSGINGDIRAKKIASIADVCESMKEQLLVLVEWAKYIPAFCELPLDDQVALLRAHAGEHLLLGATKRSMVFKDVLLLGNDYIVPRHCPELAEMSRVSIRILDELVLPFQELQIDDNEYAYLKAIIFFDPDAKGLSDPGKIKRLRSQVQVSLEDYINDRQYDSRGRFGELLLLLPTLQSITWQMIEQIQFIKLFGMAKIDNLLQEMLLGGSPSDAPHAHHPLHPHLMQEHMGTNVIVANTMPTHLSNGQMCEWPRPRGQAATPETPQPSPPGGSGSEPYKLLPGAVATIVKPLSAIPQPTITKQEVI
Oxysterols receptor LXR-alpha (Homo sapiens), sequence (Q13133 whole entry, looked up, the tested form may be a part): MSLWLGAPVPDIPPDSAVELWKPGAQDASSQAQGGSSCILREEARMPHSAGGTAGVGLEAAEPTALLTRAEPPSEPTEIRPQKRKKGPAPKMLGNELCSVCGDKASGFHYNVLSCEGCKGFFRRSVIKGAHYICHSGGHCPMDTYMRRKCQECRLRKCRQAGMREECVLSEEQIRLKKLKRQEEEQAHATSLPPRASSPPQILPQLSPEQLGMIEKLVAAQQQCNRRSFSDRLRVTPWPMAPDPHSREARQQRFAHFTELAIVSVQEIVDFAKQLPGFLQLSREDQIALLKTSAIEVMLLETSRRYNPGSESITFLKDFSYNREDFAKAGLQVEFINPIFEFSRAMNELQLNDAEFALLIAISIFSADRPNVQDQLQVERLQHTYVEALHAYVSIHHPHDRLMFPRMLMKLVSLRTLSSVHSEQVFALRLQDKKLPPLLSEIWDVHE

Take `CCOP(=S)(OCC)SCSCC`: the compound was classed as inactive in [1], in [2], in [3], in [4], in [5] and in [6]. In addition, the compound was classed as inactive in [7], in experiment [8], in [9], in [11], in [12] and in experiment [13]. The result in [14] was inactive. Moreover, the AC50 in [10] is 73 µM (active).
Take `CC1(C)CN=C(NN=C(/C=C/c2ccc(C(F)(F)F)cc2)/C=C/c2ccc(C(F)(F)F)cc2)NC1`: the call in experiment [1], in [2], in [4], in experiment [5], in [8] and in experiment [9] was inactive. The compound was called inactive in [15]. Besides, the AC50 in [6] was 18 µM (active); in experiment [7] it was 15.4 µM (active); in [10] it was 3.06 µM (active); in experiment [11], 20.8 µM (active).
For the compound `O=P(Oc1ccccc1)(Oc1ccccc1)Oc1ccccc1`, the result in experiment [1], in [2], in experiment [3], in experiment [16], in experiment [5] and in experiment [6] was inactive. Further, the compound was classed as inactive in experiment [7], in [8], in experiment [9] and in experiment [15]. Also, the AC50 is 47.9 µM (active) in experiment [4]; 28.5 µM (active) in [10]; 25.2 µM (active) in experiment [11]; 27.3 µM (active) in [12]; 32.2 µM (active) in experiment [13]; 27.6 µM (active) in [14].
For `C=CC(=O)OCC(CC)(COC(=O)C=C)COC(=O)C=C`, the compound was classed as inactive in [1], in experiment [17], in experiment [3], in experiment [4], in [5] and in experiment [6]. Also, the compound was called inactive in [7], in [8] and in experiment [15]. For the same compound, the AC50 in [9] was 5.65 µM (active); in [10], 1.65 µM (active); in experiment [11], 25.5 µM (active); in experiment [13], 3.57 µM (active); in experiment [14], 2.55 µM (active); in experiment [18] it was 2.41 µM (active).
With `O=C(O)C1C(C(=O)O)C2(Cl)C(Cl)=C(Cl)C1(Cl)C2(Cl)Cl` (stereo not drawn), the call in experiment [1], in experiment [19], in experiment [17], in [3], in experiment [16] and in [5] was inactive. Besides, the call in experiment [6], in [7], in experiment [8], in experiment [9], in experiment [10] and in experiment [11] was inactive. In addition, the result in experiment [15], in experiment [12], in experiment [13], in experiment [14] and in [18] was inactive.

(Values after PubChem BioAssay (EPA / NIEHS).)
